Results from the supplement of paper PMC10849652.
The full data set covers some 7,900 targets. This sample favours those with a hit. About 0.6% of all pairs of compound and target were hits.

Compound: CC(C)(C)Cn1c(N)nc2ccc(-c3[nH]c(C(C)(C)C)nc3-c3ccc(F)cc3)nc21 [ralimetinib]
Assay: log2 fold change, soluble protein after heating vs DMSO (PISA); higher = thermal stabilisation; K562 cells, 10 uM, 30 min; active = over 0.2 and 3.5 SD of the protein, either way, in both replicates (recomputed)
Procedure, shortened: (§1)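 K562 cells at 2×10^6 cells/mL were treated for 30 min with 10 μM compound, and aliquots were heated for 3 min over 48°C-58°C before pooling. Extraction used PBS with 0.5% NP-40 at 4°C, and soluble protein was the supernatant after 21,000xg for 90 min, measured by TMTpro 16plex LC-MS/MS with channel sums equalised. Thermal stability values, relative to control samples and from duplicates, are log2 fold changes.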

UniProt Q02750, sequence (Q02750 whole entry, looked up): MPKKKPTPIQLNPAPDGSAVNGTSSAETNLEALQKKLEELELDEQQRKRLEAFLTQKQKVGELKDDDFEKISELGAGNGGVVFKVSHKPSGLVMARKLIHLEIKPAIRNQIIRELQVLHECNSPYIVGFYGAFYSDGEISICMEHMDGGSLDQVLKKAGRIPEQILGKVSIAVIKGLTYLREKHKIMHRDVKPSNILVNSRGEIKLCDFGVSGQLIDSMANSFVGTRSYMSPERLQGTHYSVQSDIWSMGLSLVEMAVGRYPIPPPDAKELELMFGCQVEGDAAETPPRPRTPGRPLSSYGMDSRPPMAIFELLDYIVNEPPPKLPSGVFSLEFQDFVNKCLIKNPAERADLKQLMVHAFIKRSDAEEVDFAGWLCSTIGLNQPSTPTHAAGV
UniProt P43362, sequence (P43362 whole entry, looked up): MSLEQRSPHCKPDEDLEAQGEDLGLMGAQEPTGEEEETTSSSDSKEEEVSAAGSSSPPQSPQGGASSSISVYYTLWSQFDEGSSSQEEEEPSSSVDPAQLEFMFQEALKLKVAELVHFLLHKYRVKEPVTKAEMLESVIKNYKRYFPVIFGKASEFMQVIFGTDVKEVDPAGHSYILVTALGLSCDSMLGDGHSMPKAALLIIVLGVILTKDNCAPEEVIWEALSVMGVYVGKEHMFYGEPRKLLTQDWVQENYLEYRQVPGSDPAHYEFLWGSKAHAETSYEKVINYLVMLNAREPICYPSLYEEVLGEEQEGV
UniProt Q8WWC4, sequence (Q8WWC4 whole entry, looked up): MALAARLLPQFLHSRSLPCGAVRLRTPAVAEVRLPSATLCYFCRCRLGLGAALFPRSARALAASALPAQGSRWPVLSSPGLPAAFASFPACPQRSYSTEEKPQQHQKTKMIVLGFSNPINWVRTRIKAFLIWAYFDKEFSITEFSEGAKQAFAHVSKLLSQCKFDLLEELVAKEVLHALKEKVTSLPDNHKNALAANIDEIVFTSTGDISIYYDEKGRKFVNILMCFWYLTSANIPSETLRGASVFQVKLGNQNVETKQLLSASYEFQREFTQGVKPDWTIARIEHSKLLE
UniProt Q9Y2U8, sequence (Q9Y2U8 whole entry, looked up): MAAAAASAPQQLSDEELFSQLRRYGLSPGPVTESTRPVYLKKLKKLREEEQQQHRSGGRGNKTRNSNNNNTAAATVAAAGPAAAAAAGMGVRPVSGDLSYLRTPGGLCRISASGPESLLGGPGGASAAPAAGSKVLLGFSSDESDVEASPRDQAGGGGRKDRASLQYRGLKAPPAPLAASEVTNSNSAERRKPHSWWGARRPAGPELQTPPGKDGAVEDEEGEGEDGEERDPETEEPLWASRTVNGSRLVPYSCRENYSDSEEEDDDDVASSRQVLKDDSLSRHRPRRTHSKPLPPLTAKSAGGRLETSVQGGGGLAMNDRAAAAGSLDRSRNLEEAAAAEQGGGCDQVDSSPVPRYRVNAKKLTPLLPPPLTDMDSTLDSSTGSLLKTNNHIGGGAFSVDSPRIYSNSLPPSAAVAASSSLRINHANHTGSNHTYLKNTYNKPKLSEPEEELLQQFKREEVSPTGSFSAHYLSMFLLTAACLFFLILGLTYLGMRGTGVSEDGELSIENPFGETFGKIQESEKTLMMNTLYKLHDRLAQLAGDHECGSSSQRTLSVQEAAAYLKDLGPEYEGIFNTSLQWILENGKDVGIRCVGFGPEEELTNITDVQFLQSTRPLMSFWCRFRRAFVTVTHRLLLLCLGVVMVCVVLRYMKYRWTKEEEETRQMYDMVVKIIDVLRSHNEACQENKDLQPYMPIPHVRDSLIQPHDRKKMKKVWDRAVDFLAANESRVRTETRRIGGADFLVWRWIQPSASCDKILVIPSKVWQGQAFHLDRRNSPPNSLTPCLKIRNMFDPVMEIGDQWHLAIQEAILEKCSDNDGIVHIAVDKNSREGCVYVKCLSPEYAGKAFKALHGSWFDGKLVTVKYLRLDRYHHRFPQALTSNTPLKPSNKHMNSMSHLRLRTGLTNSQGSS
UniProt Q9C0E8, sequence (Q9C0E8 whole entry, looked up): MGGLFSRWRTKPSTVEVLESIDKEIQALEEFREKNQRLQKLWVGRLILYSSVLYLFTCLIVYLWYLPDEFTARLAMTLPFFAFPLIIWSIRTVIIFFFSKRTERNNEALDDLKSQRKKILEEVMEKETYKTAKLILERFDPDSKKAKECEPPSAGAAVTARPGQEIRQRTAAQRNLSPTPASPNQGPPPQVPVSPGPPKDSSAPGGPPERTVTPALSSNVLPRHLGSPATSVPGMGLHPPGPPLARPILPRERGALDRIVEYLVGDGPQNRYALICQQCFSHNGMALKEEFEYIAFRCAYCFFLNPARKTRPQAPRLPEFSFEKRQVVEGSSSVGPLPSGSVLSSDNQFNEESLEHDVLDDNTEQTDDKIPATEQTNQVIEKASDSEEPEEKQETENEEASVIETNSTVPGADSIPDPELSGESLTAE
UniProt Q7Z4S6, sequence (Q7Z4S6 whole entry, looked up): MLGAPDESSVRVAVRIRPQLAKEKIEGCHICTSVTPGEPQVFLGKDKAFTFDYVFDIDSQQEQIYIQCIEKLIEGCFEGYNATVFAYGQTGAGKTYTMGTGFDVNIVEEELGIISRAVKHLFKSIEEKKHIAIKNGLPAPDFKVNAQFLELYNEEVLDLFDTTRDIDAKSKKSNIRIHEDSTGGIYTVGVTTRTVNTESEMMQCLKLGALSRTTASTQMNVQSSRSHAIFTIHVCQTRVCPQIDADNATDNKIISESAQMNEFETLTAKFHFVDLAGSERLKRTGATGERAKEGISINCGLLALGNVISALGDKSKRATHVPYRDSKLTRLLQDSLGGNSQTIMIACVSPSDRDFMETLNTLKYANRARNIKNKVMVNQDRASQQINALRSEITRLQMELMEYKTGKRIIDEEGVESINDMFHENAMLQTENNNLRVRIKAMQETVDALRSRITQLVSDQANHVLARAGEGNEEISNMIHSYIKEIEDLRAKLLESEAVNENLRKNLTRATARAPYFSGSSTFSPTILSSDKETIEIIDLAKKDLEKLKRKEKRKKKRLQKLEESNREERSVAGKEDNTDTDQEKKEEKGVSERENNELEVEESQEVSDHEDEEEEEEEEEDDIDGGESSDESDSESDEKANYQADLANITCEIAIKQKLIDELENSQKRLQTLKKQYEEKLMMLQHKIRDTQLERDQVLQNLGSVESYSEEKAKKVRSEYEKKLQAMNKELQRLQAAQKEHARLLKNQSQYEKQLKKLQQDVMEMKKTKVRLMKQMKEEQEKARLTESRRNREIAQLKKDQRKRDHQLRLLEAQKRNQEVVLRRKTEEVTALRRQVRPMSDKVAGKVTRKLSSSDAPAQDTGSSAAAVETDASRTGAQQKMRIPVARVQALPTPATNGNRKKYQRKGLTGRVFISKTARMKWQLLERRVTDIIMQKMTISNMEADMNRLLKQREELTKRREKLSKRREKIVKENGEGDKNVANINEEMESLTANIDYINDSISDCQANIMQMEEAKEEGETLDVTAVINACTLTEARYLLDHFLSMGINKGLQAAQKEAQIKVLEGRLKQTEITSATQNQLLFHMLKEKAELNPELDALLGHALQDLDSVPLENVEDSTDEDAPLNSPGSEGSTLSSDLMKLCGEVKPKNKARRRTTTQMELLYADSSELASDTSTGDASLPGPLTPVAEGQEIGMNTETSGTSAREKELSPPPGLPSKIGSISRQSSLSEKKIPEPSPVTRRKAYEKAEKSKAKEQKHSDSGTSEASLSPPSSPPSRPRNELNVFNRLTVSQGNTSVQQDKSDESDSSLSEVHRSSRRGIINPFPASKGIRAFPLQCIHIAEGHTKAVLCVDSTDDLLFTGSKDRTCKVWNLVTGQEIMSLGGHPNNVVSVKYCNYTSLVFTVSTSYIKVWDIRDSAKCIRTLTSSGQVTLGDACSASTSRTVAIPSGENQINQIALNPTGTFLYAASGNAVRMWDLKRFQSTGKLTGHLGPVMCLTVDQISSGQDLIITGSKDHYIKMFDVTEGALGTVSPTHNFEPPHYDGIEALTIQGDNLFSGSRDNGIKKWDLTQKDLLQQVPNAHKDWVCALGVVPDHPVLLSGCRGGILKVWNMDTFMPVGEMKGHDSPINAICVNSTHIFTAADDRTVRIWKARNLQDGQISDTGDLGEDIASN
UniProt P13473, sequence (P13473 whole entry, looked up): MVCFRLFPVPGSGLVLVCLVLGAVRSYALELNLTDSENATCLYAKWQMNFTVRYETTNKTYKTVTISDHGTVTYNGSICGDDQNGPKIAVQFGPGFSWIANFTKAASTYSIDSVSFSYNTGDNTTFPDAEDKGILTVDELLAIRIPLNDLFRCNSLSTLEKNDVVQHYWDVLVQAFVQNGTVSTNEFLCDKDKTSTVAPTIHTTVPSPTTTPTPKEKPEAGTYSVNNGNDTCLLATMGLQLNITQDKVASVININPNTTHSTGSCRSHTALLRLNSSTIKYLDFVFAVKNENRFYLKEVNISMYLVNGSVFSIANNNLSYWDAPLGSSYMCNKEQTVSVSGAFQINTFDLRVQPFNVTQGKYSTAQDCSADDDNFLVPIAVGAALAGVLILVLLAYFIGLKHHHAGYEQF
UniProt O00629, sequence (O00629 whole entry, looked up): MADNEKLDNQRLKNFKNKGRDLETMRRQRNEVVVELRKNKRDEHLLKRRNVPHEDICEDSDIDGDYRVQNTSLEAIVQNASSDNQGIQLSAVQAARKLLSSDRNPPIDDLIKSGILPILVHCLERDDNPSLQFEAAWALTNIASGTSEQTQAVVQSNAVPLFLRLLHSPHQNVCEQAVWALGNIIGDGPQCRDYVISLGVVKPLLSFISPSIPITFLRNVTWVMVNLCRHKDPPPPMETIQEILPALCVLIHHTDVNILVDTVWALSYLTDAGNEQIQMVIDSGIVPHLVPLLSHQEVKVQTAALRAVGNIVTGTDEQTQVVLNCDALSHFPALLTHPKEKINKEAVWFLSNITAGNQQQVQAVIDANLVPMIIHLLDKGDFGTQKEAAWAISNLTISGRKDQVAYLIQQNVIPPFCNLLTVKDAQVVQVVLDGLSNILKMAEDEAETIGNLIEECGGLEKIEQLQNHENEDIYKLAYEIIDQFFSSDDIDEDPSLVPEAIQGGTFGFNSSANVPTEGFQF

log2 fold change, inactive:
MCUR1 (UniProt Q96AQ8) 0.118
ITPRIP (UniProt Q8IWB1) 0.005
MAP2K1 (UniProt Q02750) 0.004
LPGAT1 (UniProt Q92604) 0.041
LMNB1 (UniProt P20700) 0.015
LTV1 (UniProt Q96GA3) 0.134
MAIP1 (UniProt Q8WWC4) -0.028
MIER1 isoform 12 (UniProt Q8N108) 0.033
KCT2 (UniProt Q8NC54) -0.014
KPNA4 (UniProt O00629) -0.048
MAPK12 (UniProt P53778) -0.046
LDLR (UniProt P01130) -0.025
LMF2 (UniProt Q9BU23) -0.008
LTN1 isoform 3 (UniProt O94822) 0.007
LRPPRC (UniProt P42704) -0.144
MAD2L1 (UniProt Q13257) -0.004
LARP4B (UniProt Q92615) 0.135
ILK (UniProt Q13418) 0.027
LTO1 (UniProt Q8WV07) 0.028
KIF3A (UniProt Q9Y496) 0.085
MAP3K20 (UniProt Q9NYL2) 0.019
MAGOHB (UniProt Q96A72) -0.094
MAP3K4 isoform 2 (UniProt Q9Y6R4) 0.007
LIMA1 isoform 4 (UniProt Q9UHB6) 0.011
MAGEC2 (UniProt Q9UBF1) 0.093
MAP2K3 isoform 3 (UniProt P46734) 0.02
MAGEA9 (UniProt P43362) 0
ILVBL (UniProt A1L0T0) -0.075
MDN1 (UniProt Q9NU22) -0.015
KIF21A isoform 4 (UniProt Q7Z4S6) 0.035
LNPK (UniProt Q9C0E8) -0.019
LRBA (UniProt P50851) -0.023
LEMD3 (UniProt Q9Y2U8) -0.082
LAMP2 (UniProt P13473) -0.12
KLHDC4 (UniProt Q8TBB5) 0.062
LBR (UniProt Q14739) -0.001
KHDC4 (UniProt Q7Z7F0) 0.012
MAP4K4 isoform 3 (UniProt O95819) -0.039
LEMD2 (UniProt Q8NC56) -0.02

Compound: CC(C)(O)CC(=O)NCCn1ccc2ncnc(Nc3ccc(Oc4cccc(C(F)(F)F)c4)c(Cl)c3)c21
Assay: as above
Procedure, shortened: as §1

log2 fold change, inactive:
MCUR1 (UniProt Q96AQ8) -0.018
ITPRIP (UniProt Q8IWB1) 0.007
MAP2K1 (UniProt Q02750) -0.066
LPGAT1 (UniProt Q92604) -0.066
LMNB1 (UniProt P20700) 0.091
LTV1 (UniProt Q96GA3) 0.001
MAIP1 (UniProt Q8WWC4) 0.09
MIER1 isoform 12 (UniProt Q8N108) -0.021
KCT2 (UniProt Q8NC54) 0.004
KPNA4 (UniProt O00629) 0.028
MAPK12 (UniProt P53778) 0.001
LDLR (UniProt P01130) 0.072
LMF2 (UniProt Q9BU23) -0.029
LTN1 isoform 3 (UniProt O94822) -0.136
LRPPRC (UniProt P42704) -0.891
MAD2L1 (UniProt Q13257) -0.057
LARP4B (UniProt Q92615) 0.018
ILK (UniProt Q13418) -0.081
LTO1 (UniProt Q8WV07) 0.011
KIF3A (UniProt Q9Y496) -0.151
MAP3K20 (UniProt Q9NYL2) -0.032
MAGOHB (UniProt Q96A72) 0.015
MAP3K4 isoform 2 (UniProt Q9Y6R4) -0.014
LIMA1 isoform 4 (UniProt Q9UHB6) 0.114
MAGEC2 (UniProt Q9UBF1) 0.058
MAP2K3 isoform 3 (UniProt P46734) 0.059
MAGEA9 (UniProt P43362) 0.031
ILVBL (UniProt A1L0T0) -0.053
MDN1 (UniProt Q9NU22) -0.24
KIF21A isoform 4 (UniProt Q7Z4S6) -0.062
LNPK (UniProt Q9C0E8) 0.016
LRBA (UniProt P50851) -0.059
LEMD3 (UniProt Q9Y2U8) -0.09
LAMP2 (UniProt P13473) -0.007
KLHDC4 (UniProt Q8TBB5) 0.002
LBR (UniProt Q14739) -0.211
KHDC4 (UniProt Q7Z7F0) -0.201
MAP4K4 isoform 3 (UniProt O95819) -0.023
LEMD2 (UniProt Q8NC56) -0.024
